This experiment deals with Plasmodium falciparum. In words: GSK_TCMDC: Inhibition of Plasmodium falciparum 3D7 in whole red blood cells, using parasite LDH activity as an index of growth. Test compounds present at 2uM. The class given is functional.
On to `O=C(/C=C/c1ccc(C(F)(F)F)cc1)NCCCCCN1CCCN(C(=O)Nc2cccc(Cl)c2)CC1`, for which the Inhibition is 92%. In turn, `COc1ccc(CC2(c3ccc(F)cc3)N=C(N)N(CCCc3ccc4c(c3)OCO4)C2=O)cc1.O=C(O)C(F)(F)F` (stereo not drawn) showed an Inhibition of 98%. Take `CN1CCN(c2cc3c(cc2Cl)CCN3C(=O)Nc2ccc(NC(=O)c3ccc(C(F)(F)F)cc3)cc2)CC1.Cl`: the Inhibition stood at 100%. The same measure for `Cc1[nH]c(C)c(-c2cccc(-c3ccc(OC(F)(F)F)cc3)c2)c(=O)c1Br`: 97%; for `C=CCn1c(SCc2c(C)noc2C)nc2scc(-c3cccs3)c2c1=O`: 88%.

As to `COc1cccc(-c2cnc(N)c(-c3nc4ccc(C(F)(F)F)cc4[nH]3)c2)c1.Cl`, the Inhibition is given as 99%.

As to `COCCCn1c(=N)c(C(=O)NCCc2ccc(OC)cc2)cc2c(=O)n3cccc(C)c3nc21`, the Inhibition is reported as 95%. The same measure for `O=C(c1ccccc1)N1CCC(CN2CCOC(c3ccccc3)(c3ccccc3)C2)CC1`: 94%; for `Cc1ccccc1C1CCN(C2CCC(NC(=O)/C=C/c3ccc(F)cc3)CC2)CC1` (stereo not drawn): 87%. As for `CC(C)n1ncc2c(C(=O)N3CCCC4CCCCC43)cc(C3CC3)nc21` (stereo not drawn), the figure is 99%; as for `Cc1ccccc1C1CCN(C2CCC(NC(=O)C3=Cc4cc(Cl)ccc4OC3)CC2)CC1` (stereo not drawn), 100%. Regarding `CC(=O)Nc1ccc(OCCN(Cc2ccccc2C(F)(F)F)c2ccc(C#N)c(C(F)(F)F)c2)c(Cl)c1`, the Inhibition was 98%. The same measure for `CCn1c(-c2nonc2N)nc2c(-c3cccc(Cl)c3)ncc(OCCCNCc3cnc(C)nc3N)c21.O=C(O)C(F)(F)F`: 93%.

The values above are taken from ChEMBL document CHEMBL1157539, “Thousands of chemical starting points for antimalarial lead identification” (Nature, 2010).
